# BoNT-F LC inh – inhibitors of Botulinum neurotoxin F light chain protease; Multiplex microsphere protease cleavage assay, flow cytometry; inhibition, % at 10 µM; hit rate 0.22% among 360,000; in the data active = inhibition above about 35%, passing the limit was not always enough; inconclusive = no clear call, values can overlap the other calls
# Anthrax LF prot – blocks Bacillus anthracis lethal factor protease; multiplex microsphere protease cleavage assay, LF; inhibition, % at 10 µM; hit rate 0.12% among 360,000; AID 588501; P15917
# BoNT-A LC inh2 – blocks Botulinum neurotoxin A light chain protease; AID 588499; hit rate 0.17% among 360,000; multiplex microsphere protease substrate cleavage, flow cytometry; inhibition, % at 10 µM
# MazF activator – MazEF (E. coli) toxin RNase activation; activation, % at 20 µM; hit rate 0.32% among 350,000; FAM/BHQ RNA-DNA oligo cleavage fluorescence, 5 h; in the data active = activation above about 50%
# Target sequence (P0AE70 whole entry, looked up): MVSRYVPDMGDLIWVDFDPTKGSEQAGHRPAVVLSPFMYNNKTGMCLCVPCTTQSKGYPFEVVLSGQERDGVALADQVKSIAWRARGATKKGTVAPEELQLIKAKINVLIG
# Autofluor counter – compound fluorescence in toxin protease inhibitor counterscreen. compound autofluorescence counterscreen, microsphere flow cytometry; hits give high values. fluorescence intensity (concentration not given with the values). hit rate 3.1% among 360,000. AID 624483; in the data active = fluorescence intensity above about 16000; inconclusive = no clear call, values can overlap the other calls
# A number is an active result; i = inactive; ? = inconclusive; nt = no result shown. Only some compounds are listed: those with a hit (about 3.6% of all), similar ones and a draw of the others. Rule as the data show it, unless noted: active = inhibition above about 30%; inconclusive = no clear call, values can overlap the other calls; inactive = below that.
SMILES,BoNT-F LC inh,Anthrax LF prot,BoNT-A LC inh2,MazF activator,Autofluor counter
O=C(Oc1coc(CSc2nnc(NC(=O)c3cccs3)s2)cc1=O)c1ccccc1,i,i,i,i,i
C=C(C)CNC(=S)N/N=C(\C)c1ccc(-n2ccnc2)cc1,i,i,i,i,19874
Cn1c(SCc2ccccc2)nnc1-c1ccncc1,i,i,?,i,24601
Cn1c(=O)[nH]c(=O)c2c1nc(Br)n2CCSc1nc2ccccc2o1,i,i,?,i,22279
COc1cc(NC(=O)c2sc3ncn(CC(=O)N4CCCCC4)c(=O)c3c2C)cc(OC)c1OC,i,i,i,i,i
Cc1cc(C(=O)Nc2ccc([N+](=O)[O-])cn2)cs1,i,i,i,i,i
CC/C(=N/Nc1cccc(C)c1)c1cnnc(SC)n1,i,i,i,287,i
FC(F)Sc1ccc(NC(=S)NCc2ccccc2)cc1,i,i,i,i,i
O=C(CN1CCCCCC1)N1c2ccccc2C=Cc2ccccc21,i,i,?,i,19591
COc1ccc(CCNC(=O)c2ccc(F)c(S(=O)(=O)N3CCCCC3)c2)cc1,i,i,i,i,i
O=C(CC1S/C(=N/N=C/c2ccco2)NC1=O)Nc1cccc(Cl)c1Cl (stereo not given),i,i,i,i,i
COc1ccc(CNC(=O)CSc2nnc(C)s2)cc1,i,i,?,i,19126
CS(=O)(=O)Nc1ccccc1C(=O)Nc1ccccc1Cl,i,i,i,i,i
CCN(CC)CCCNC(=O)C1c2ccccc2Oc2ccccc21,i,i,i,i,i
Cc1cc(NC(=O)C(C)SCC(=O)OCc2ccc(Cl)cc2Cl)no1 (stereo not given),i,i,i,i,?
Cc1sc(-n2c(C)cc(/C=N/n3cnnc3)c2C)c(C#N)c1C,i,i,i,i,22786
CCOC(=O)Cc1nc2nc(C)cc(C)n2n1,i,i,i,i,i
O=c1cc2c(c(-c3ccccc3)n1Cc1ccccc1)[C@@H](CCO)NC2,i,i,i,i,i
COc1ccc2nc(NC(=O)CSc3nc(SC)ns3)sc2c1,i,i,i,i,i
Cc1occc1-c1nnc(SCC(=O)Nc2nc3ccccc3s2)o1,i,i,i,i,19093
O=c1c(O)c(-c2cccs2)oc2ccc(Cl)cc12,i,32,35,i,i
COc1ccc(OC)c(NC(=O)CSc2nc3ccccc3c(=O)n2CCNC(C)=O)c1,i,i,i,i,20543
COc1cccc(Nc2cc(C)nc3ccccc23)c1,i,i,?,i,20171
CC(C)=C(NC(=O)c1ccccc1)C(=O)NC(Cc1ccccc1)C(=O)O (stereo not given),i,i,i,i,i
O=C(O)C1C2C=CC(O2)C1C(=O)Nc1ccc(S(=O)(=O)Nc2ccccc2)cc1 (stereo not given),i,i,i,i,21995
SMILES,BoNT-F LC inh,Anthrax LF prot,BoNT-A LC inh2,MazF activator,Autofluor counter
CSc1ccccc1NC(=O)Nc1cccc(F)c1,i,i,i,i,i
CN(C)S(=O)(=O)c1ccc2c(c1)Cc1cc(S(=O)(=O)N(C)C)ccc1-2,i,i,i,i,i
O=C(Nc1nnc([C@@H]2C[C@H](O)[C@@H](CO)O2)s1)c1ccccc1Cl,i,i,i,nt,i
O=C1C=C(c2cccc3c2sc2ccccc23)C[C@@H](c2ccc(Cl)cc2)C1,i,i,i,i,i
O=[N+]([O-])c1ncccc1OCc1ccc(Br)cc1F,i,i,i,i,i
CC(C)CCOc1cccc(OCC(=O)N(C)C2CCS(=O)(=O)C2)c1 (stereo not given),i,i,i,i,16885
O=C(O)CCCC(=O)OCCCCc1cccs1,i,i,?,i,19404
CCOC(=O)C1(S(=O)(=O)c2ccc(Cl)cc2)CCN(Cc2ccc(Cl)cc2)CC1,i,i,i,i,23017
Cc1cc(=O)[nH]c(SCC(=O)N2CCc3ccccc3C2)n1,i,i,i,i,20691
CCCCC1CCC(C(=O)Nc2ccccc2N2CCOCC2)CC1 (stereo not given),i,i,i,i,?
CCOC(=O)c1[nH]c(C)c(C(=O)N(C)C)c1C,i,i,i,i,i
Cc1cc(C)c2c(N)c(C(=O)Nc3ccc([N+](=O)[O-])cc3)sc2n1,i,i,i,i,i
Cc1ccc(S(=O)(=O)N2CCN(Cc3nc4sc(C)c(C)c4c(=O)[nH]3)CC2)cc1,i,i,i,88,i
Cn1c(SCc2ccc(F)cc2)nnc1-c1ccccn1,i,i,i,i,23620
COc1ccc(NC(=O)CN(c2cccc(C(F)(F)F)c2)S(C)(=O)=O)cc1OC,i,i,i,i,20812
O=C(Cn1ccc2ccccc2c1=O)NCC(=O)N1CCN(c2ccccc2F)CC1,i,i,i,i,i
Cc1ccc(C)c(NC(=O)c2cnc3n(c2=O)CCS3)c1,i,i,i,i,i
Cn1c(=O)c2cc(NC(=O)NCc3ccccc3)ccc2n1Cc1ccc(Cl)cc1,i,i,i,nt,i
Cc1ccc(NC(=O)C(c2ccccc2)N(C)C)cc1Cl (stereo not given),i,i,i,i,i
O=C(NCc1ccco1)c1ccccc1-c1ccccc1,i,i,i,i,22200
Cc1cc(Nc2cccc(F)c2)n2c(n1)nc1ccccc12,i,i,i,57,i
CCS(=O)(=O)C(=C(Nc1ccc(OC)cc1)Nc1ccc(OC)cc1)S(=O)(=O)CC,i,i,i,i,22992
O=C(CCc1ccccc1)OCCOC(=O)CCc1ccccc1,i,i,i,i,i
CCN(CC)C(=O)c1cnn(-c2ccccc2)c1NC(=O)c1ccccc1F,i,i,i,i,20443
O=C(NCCCOc1ccc([N+](=O)[O-])cc1Cl)OCc1ccccc1,i,i,i,i,i
SMILES,BoNT-F LC inh,Anthrax LF prot,BoNT-A LC inh2,MazF activator,Autofluor counter
CC1CCN(S(=O)(=O)c2ccc(S(=O)(=O)NCC3COCCO3)cc2)CC1 (stereo not given),i,i,i,i,23033
Nn1c(SCc2ccc(F)cc2)nnc1-c1ccncc1,55,?,i,i,i
O=C(NCCCNc1ccc(C(F)(F)F)cc1[N+](=O)[O-])c1ccc(F)cc1,i,i,i,61.5,i
COc1ccc(S(=O)(=O)N2CCC(C(=O)NCCC(=O)Nc3ccc(Cl)cc3)CC2)cc1,i,i,i,55,i
O=C(CNC(=O)c1ccccc1F)OCCCOC(=O)CNC(=O)c1ccccc1F,i,i,i,i,30957
O=C(Nc1ccc(N2CCN(C(=O)c3ccccc3)CC2)c(Cl)c1)c1ccc(Br)o1,i,i,i,i,23206
O=C(COC(=O)COc1ccc(Cl)cc1Br)NCc1cccs1,i,i,i,i,i
O=C(Cc1ccc(-n2c(=S)[nH]c3ccccc3c2=O)cc1)N1CCC(N2CCCCC2)CC1,i,i,i,i,23979
O=C(NC12CC3CC(CC(C3)C1)C2)c1c(Cl)cccc1Cl,?,i,i,i,i
C[C@H]1CCC[C@H](O)CCCCCc2cc(O)cc(O)c2C(=O)O1,i,i,i,i,i
CC(C)NC(=O)COc1ncnc2sccc12,i,i,i,i,18786
CCOC(=O)c1c(NC(=S)Nc2ccccc2)sc2c1CCCCC2,i,i,i,i,i
COC(=O)c1nn(-c2ccccc2)c(=O)cc1O,i,i,i,i,i

# Screens as filed in PubChem BioAssay.
